Enrichment ratio data for 155 variants are collected here from a collection of fitness landscapes (doi:10.1126/science.1257360).

Over roughly 140,000 sequences, “enrichment ratio after two sorts for PhoP signalling” has its median near 0; the highest 2% begin near 11. The sample holds the highest values, similar sequences and a random draw of the others, so the mix is not that of the screen. Some results are limits rather than exact numbers.

B1: PhoQ; a variant is named by its letters at X, in order, P23837 (parent)
chain: MKKLLRLFFPLSLRVRFLLATAAVVLVLSLAYGMVALIGYSVSFDKTTFRLLRGESNLFYTLAKWENNKLHVELPENIDKQSPTMTLIYDENGQLLWAQRDVPWLMKMIQPDWLKSNGFHEIEADVNDTSLLLSGDHSIQQQLQEVREDDDDAEMTHSVAVNVYPATSRMPKLTIVVVDTIPVELKSSYMVWSWFIYVLSANLLLVIPLLWVAAWWSLRPIEALAKEVRELEEHNRELLNPATTRELTSLVRNLNRLLKSERERYDKYRTTLTDLTHSLKTPLXXLQXXLRSLRSEKMSVSDAEPVMLEQISRISQQIGYYLHRASMRGGTLLSRELHPVAPLLDNLTSALNKVYQRKGVNISLDISPEISFVGEQNDFVEVMGNVLDNACKYCLEFVEISARQTDEHLYIVVEDDGPGIPLSKREVIFDRGQRVDTLRPGQGVGLAVAREITEQYEGKIVAGESMLGGARMEVIFGRQHSAPKDE

The variants in the experiment derive from B1. Kind of experiment: enrichment ratio after two sorts for PhoP signalling (ratio (wild type AVST 3.29)); higher = more functional. The conditions noted are these: with PhoP (E. coli).
For the variant SALS, the enrichment ratio worked out at 11.5. As for SALN, the figure is 11.9; as for SAPA, no more than 0.25; as for SYEW, no more than 0.25. As for PEIY, the figure is no more than 0.25; as for VINR, no more than 0.25. For the variant ELMR, the enrichment ratio is no more than 0.25.

For DFTI, the enrichment ratio is no more than 0.25. Regarding SIMM, the enrichment ratio turned out to be 1.49. Regarding SAMM, the enrichment ratio worked out at 12.7. Take TQMM: the enrichment ratio worked out at 57.7. LCWM: the enrichment ratio was no more than 0.25.

For the variant SYMM, the enrichment ratio was 0.307. With NQMM the figure was no more than 0.25; with LCMM, 26.9. With SRMM the figure was 1.64.

With FQMM, the enrichment ratio turned out to be 5.91.

Consider SEMM, for which the enrichment ratio worked out at 32.5. As for KFMM, the figure is no more than 0.25; as for SPMM, no more than 0.25.

For PFQY, the enrichment ratio is no more than 0.25.

Take GAKN: the enrichment ratio was no more than 0.25. As for FYYW, the figure is no more than 0.25; as for FFHN, no more than 0.25; as for SYFV, no more than 0.25. As for WNTR, the figure is no more than 0.25. As for WKFY, the figure is no more than 0.25; as for EDEV, no more than 0.25. Consider TFAW, for which the enrichment ratio was no more than 0.25. On to HTHM, for which the enrichment ratio was no more than 0.25.

Regarding YRCS, the enrichment ratio was no more than 0.25. As for RLLR, the figure is no more than 0.25; as for YYMM, no more than 0.25; as for TGMM, 16. With STMM, the enrichment ratio was found to be 18.6. SQMM: the enrichment ratio is 3.97.

KYMM: the enrichment ratio is no more than 0.25. As for RGMM, the figure is no more than 0.25; as for SSMM, 19.1. SWMM: the enrichment ratio was no more than 0.25. On to YAMM, for which the enrichment ratio came out at 3.27.

With NGMM, the enrichment ratio is no more than 0.25. With YTMM the figure was 11.8; with APTA, no more than 0.25; with HDAK, no more than 0.25. As for NSKR, the enrichment ratio is no more than 0.25. As for FYPF, the enrichment ratio is no more than 0.25.

As for SSWP, the enrichment ratio was no more than 0.25. As to IRWL, the enrichment ratio is no more than 0.25. As for QACS, the figure is no more than 0.25; as for PGDN, no more than 0.25; as for GRMN, no more than 0.25. For the variant NMLY, the enrichment ratio was no more than 0.25. As for FTMM, the figure is 12.1; as for WIMM, no more than 0.25. With NIMM, the enrichment ratio was determined as 16.

As for GGMM, the enrichment ratio was no more than 0.25. Consider YHMM, for which the enrichment ratio was no more than 0.25. With SHMM the figure was 2.18; with FSMM, 4.33; with QPMM, no more than 0.25. Regarding NHMM, the enrichment ratio was no more than 0.25. Regarding MTMM, the enrichment ratio stood at 59.5. As for MMMM, the figure is no more than 0.25; as for THMM, 17.6. With PMCS the figure was no more than 0.25; with REDA, no more than 0.25. In the case of PAGC, the enrichment ratio is no more than 0.25. With YDLP the figure was no more than 0.25.

For the variant IRNP, the enrichment ratio is no more than 0.25. As for DPYV, the figure is 2.59; as for EAKL, no more than 0.25; as for YERM, no more than 0.25.

As for SLMM, the enrichment ratio is 5.51. For the variant YSWM, the enrichment ratio is no more than 0.25.

On to YEMM, for which the enrichment ratio came out at 16.1. With VTGM the figure was no more than 0.25. With VTTS the figure was no more than 0.25. As for SCMM, the figure is 14.4; as for VTTM, 16.4; as for NRMM, no more than 0.25. Regarding YEGM, the enrichment ratio is no more than 0.25. For YSMM, the enrichment ratio is 14.3.

As for KCMM, the enrichment ratio is no more than 0.25. With RADI the figure was no more than 0.25; with MQSS, no more than 0.25.

With NLSW, the enrichment ratio was no more than 0.25. FRTV: the enrichment ratio is no more than 0.25.

NQTP: the enrichment ratio was no more than 0.25. With GFHH the figure was no more than 0.25; with SQRD, no more than 0.25. As for VHHE, the figure is no more than 0.25; as for VCMM, 2.29; as for GQMM, 11.4.

Turning to TYMM, the enrichment ratio was found to be 2.16. Consider YEMV, for which the enrichment ratio amounted to 2.64.

GYMM: the enrichment ratio is 0.253. With VYMM the figure was no more than 0.25.

As to YEMW, the enrichment ratio was no more than 0.25.

With VTPM, the enrichment ratio was no more than 0.25.

Take TCMM: the enrichment ratio was 11.8. With VTMM the figure was 12.1. As for YEMS, the figure is 14.7; as for GTMM, 5.34; as for ILAT, 0.361. Turning to HVDN, the enrichment ratio was no more than 0.25. With TLEY, the enrichment ratio is no more than 0.25.

As for KMTV, the enrichment ratio is no more than 0.25. As for FPHD, the figure is no more than 0.25. As for WHGQ, the figure is no more than 0.25. As for TSMM, the figure is 21.5. In the case of SKMM, the enrichment ratio turned out to be 24.1. As for FFMM, the figure is no more than 0.25; as for QTMM, no more than 0.25.

Take QGMM: the enrichment ratio worked out at 31.6. Regarding KSMM, the enrichment ratio is no more than 0.25. With MDMM the figure was no more than 0.25; with FCMM, 8.52; with NSMM, 1.7. With MCMM the figure was 11.9; with SKMG, 3.1.

With QLQK, the enrichment ratio was no more than 0.25.

Turning to TKIP, the enrichment ratio was no more than 0.25. As to ELAY, the enrichment ratio was no more than 0.25. With NETK the figure was no more than 0.25. As for MVNN, the figure is no more than 0.25; as for RGIV, no more than 0.25; as for SFSE, no more than 0.25. With ETYT the figure was no more than 0.25; with MTEV, no more than 0.25; with VHMG, no more than 0.25. In the case of LNMM, the enrichment ratio is 1.77. As for LSMM, the figure is 12.4; as for LWMM, no more than 0.25. As for FGGM, the figure is no more than 0.25; as for LSWM, 2.98; as for FGWM, no more than 0.25. In the case of NNMM, the enrichment ratio is 17.4. With NNRM the figure was no more than 0.25; with FGMM, 18.1. With DRPI the figure was no more than 0.25; with ETGL, no more than 0.25; with YNMN, no more than 0.25.

Turning to ICFY, the enrichment ratio was no more than 0.25. With DNHD the figure was no more than 0.25; with PFKT, no more than 0.25; with QPNP, no more than 0.25. With PFSV the figure was no more than 0.25; with NIRV, no more than 0.25; with ALCI, 9.33. With ALCQ the figure was 13.8; with ALQP, no more than 0.25; with LLCQ, no more than 0.25. With ALCE, the enrichment ratio is 16.1. With ALVE the figure was no more than 0.25.
